Reference: PubChem BioAssay
Calls of active or inactive are those of the source.

Tests used:
[1] = small molecules captured by biotinylated probe aFSTL3 – biochemical, small-molecule microarray, fluorescence 635/667, stem cell growth factor project, primary screen (AID 1064); conditions: higher = more signal;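 further: measures binding of the biotinylated anti-FSTL3 antibody to printed compounds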
[2] = binders from COS7 lysate, DM2A8 probe, primary screen, torsin A project, cell lysate, small-molecule microarray, fluorescence 635/667 (AID 1065); conditions: higher = more signal, COS7 lysate expressing mutant human TOR1A
[3] = small molecules captured by biotinylated probe aFGF2 – biochemical, small-molecule microarray, fluorescence 635/667, stem cell growth factor project, primary screen (AID 1067); conditions: higher = more signal;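 further: measures binding of biotinylated aFGF2 protein to printed compounds on slides; z-score merges feature fluorescence and signal-to-noise across triplicate slides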
[4] = small molecules captured by biotinylated probe aFGF10 – biochemical, small-molecule microarray, fluorescence 635/667, stem cell growth factor project, primary screen (AID 1071); conditions: higher = more signal;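 further: score merges 667 nm spot intensity and signal to noise from triplicate slides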
[5] = molecular target: Neurogenic locus notch homolog protein 2 (Homo sapiens) (UniProt Q04721); assay: small molecules binding Notch2 protein – biochemical, small-molecule microarray, 635 nm fluorescence, stem cell growth factors, primary screen (AID 1073); conditions: higher = more signal
[6] = molecular target: Pro-neuregulin-1, membrane-bound isoform (Homo sapiens) (UniProt Q02297); assay: small molecules binding neuregulin-1 protein – biochemical, small-molecule microarray, fluorescence 635/667, psychiatric disease protein project, primary screen (AID 1075); conditions: NRG1 binding, 635 nm fluorescence, higher = more signal;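 further: score combines 667 nm spot fluorescence with signal to noise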
[7] = test system: Neuregulin-1 EGF-like domain; assay: small molecules binding NRG1 EGF domain – biochemical, small-molecule microarray, 635 nm fluorescence, primary screen (AID 1081); conditions: higher = more signal;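 further: binding of the protein to compounds printed on small-molecule microarray slides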
[8] = FRG1 expression reporter modulators in myotubes – cell-based, C2C12 myotubes, firefly/Renilla luciferase, luminescence, FRG1 inhibition for FSHD, primary screen (AID 1084); conditions: FRG1 promoter luciferase, higher = more signal, called active from +8 up or from −8 down
[9] = small molecules captured by biotinylated probe aFST – biochemical, small-molecule microarray, fluorescence 635/667, stem cell growth factor project, primary screen (AID 1086); conditions: higher = more signal;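 further: score merges 667 nm fluorescence with signal-to-noise of each printed compound spot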
[10] = binders of probe aHhip on microarray, primary screen, stem cell growth factor project, biochemical, small-molecule microarray, fluorescence 635/667 (AID 1087); conditions: higher = more signal;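 further: score merges spot fluorescence at 667nm with spot signal to noise ratio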
[11] = test system: PRMT1 (protein arginine N-methyltransferase 1); assay: small molecules binding arginine methyltransferase PRMT1 – biochemical, small-molecule microarray, 635 nm fluorescence, primary screen (AID 1088); conditions: higher = more signal;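 further: binding of Prmt1 protein to compounds spotted on small-molecule microarray slides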
[12] = growth effects on S. cerevisiae YJM789 – YJM789 clinical isolate, OD600, 24 h, basal, primary screen (AID 1089); conditions: higher = more signal, called active from +8 up or from −8 down;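 further: growth of clinical yeast isolate S. cerevisiae YJM 789 seeded 1000 cells per well; test concentration not given here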
[13] = S. pombe growth modifiers, basal conditions – strain 972, OD600, 24 h, no modulator, primary screen (AID 1090);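 further: basal condition with compound alone and no growth modifier present; test concentration not given here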; conditions: S. pombe 972 growth, higher = more signal, called active from +8 up or from −8 down
[14] = budding yeast growth modifiers under rapamycin – strain BY4716, OD600, 96 h, primary screen (AID 1091); further: test concentration not given here; conditions: S. cerevisiae BY4716 + rapamycin, higher = more signal, called active from +8 up or from −8 down
[15] = molecular target: Torsin-1A-interacting protein 2 (Homo sapiens) (UniProt Q8NFQ8); assay: small molecules binding lysate-expressed LULL1 – cell lysate, human LULL1 lysate, 635/667 nm fluorescence, primary screen (AID 1092); conditions: small-molecule microarray, hLULL1 lysate binding, 635 nm fluorescence; higher = more signal;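 further: probe is lysate of COS7 cells overexpressing human LULL1; score merges per-feature 667 nm fluorescence with signal-to-noise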
[16] = optical density change of DRC41 E. coli – strain DRC41, OD650, 24 h, E. coli filamentation project, primary screen (AID 1093);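 further: MC1000 strain lacking acrAB efflux and sulA so SOS filamentation is blocked; test concentration not given here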; conditions: E. coli DRC41 growth, higher = more signal, called active from +8 up or from −8 down
[17] = probe aLefty2 binding to arrayed compounds – biochemical, biotinylated probe, 635/667 nm fluorescence, primary screen (AID 1094); conditions: small-molecule microarray, higher = more signal;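 further: score merges spot fluorescence near 667 nm with spot signal-to-noise ratio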
[18] = test system: Noggin (protein binding on small-molecule microarray); assay: small molecules binding Noggin protein – biochemical, 635/667 nm fluorescence, primary screen (AID 1095); conditions: 635 nm fluorescence, higher = more signal;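 further: score merges 667 nm feature fluorescence with signal to noise over triplicate slides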
[19] = molecular target: Neurogenic locus notch homolog protein 3 (Homo sapiens) (UniProt Q9UM47); assay: small molecules binding NOTCH3 protein – biochemical, 635/667 nm fluorescence, primary screen (AID 1096); conditions: small-molecule microarray, 635 nm fluorescence, higher = more signal
[20] = probe aEGFR binding to arrayed compounds – biochemical, biotinylated probe, 635/667 nm fluorescence, primary screen (AID 1097); conditions: small-molecule microarray, higher = more signal;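 further: probe is a biotinylated anti-EGFR antibody binding compounds printed on slides; score combines fluorescence near 667 nm and signal to noise of each spot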

Sequence of Pro-neuregulin-1, membrane-bound isoform (Homo sapiens) (Q02297 whole entry, looked up, the tested form may be a part, canonical isoform): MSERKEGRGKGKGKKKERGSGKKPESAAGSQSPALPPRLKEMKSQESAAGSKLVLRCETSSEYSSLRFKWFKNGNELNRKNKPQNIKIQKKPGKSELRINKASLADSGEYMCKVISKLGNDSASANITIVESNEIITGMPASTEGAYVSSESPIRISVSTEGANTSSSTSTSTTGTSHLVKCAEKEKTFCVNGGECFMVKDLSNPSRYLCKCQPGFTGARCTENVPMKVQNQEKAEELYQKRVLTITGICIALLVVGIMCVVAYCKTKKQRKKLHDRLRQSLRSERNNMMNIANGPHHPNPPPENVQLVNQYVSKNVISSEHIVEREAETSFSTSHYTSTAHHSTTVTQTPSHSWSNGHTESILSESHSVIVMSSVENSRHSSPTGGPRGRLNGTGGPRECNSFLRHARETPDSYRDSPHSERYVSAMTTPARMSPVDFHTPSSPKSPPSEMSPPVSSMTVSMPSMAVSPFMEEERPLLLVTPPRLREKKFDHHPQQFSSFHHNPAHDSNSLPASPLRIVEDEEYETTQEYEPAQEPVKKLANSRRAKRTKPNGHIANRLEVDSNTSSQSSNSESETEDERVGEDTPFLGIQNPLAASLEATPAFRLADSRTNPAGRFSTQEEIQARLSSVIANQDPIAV
Sequence of Neurogenic locus notch homolog protein 2 (Homo sapiens) (Q04721 whole entry, looked up, canonical isoform): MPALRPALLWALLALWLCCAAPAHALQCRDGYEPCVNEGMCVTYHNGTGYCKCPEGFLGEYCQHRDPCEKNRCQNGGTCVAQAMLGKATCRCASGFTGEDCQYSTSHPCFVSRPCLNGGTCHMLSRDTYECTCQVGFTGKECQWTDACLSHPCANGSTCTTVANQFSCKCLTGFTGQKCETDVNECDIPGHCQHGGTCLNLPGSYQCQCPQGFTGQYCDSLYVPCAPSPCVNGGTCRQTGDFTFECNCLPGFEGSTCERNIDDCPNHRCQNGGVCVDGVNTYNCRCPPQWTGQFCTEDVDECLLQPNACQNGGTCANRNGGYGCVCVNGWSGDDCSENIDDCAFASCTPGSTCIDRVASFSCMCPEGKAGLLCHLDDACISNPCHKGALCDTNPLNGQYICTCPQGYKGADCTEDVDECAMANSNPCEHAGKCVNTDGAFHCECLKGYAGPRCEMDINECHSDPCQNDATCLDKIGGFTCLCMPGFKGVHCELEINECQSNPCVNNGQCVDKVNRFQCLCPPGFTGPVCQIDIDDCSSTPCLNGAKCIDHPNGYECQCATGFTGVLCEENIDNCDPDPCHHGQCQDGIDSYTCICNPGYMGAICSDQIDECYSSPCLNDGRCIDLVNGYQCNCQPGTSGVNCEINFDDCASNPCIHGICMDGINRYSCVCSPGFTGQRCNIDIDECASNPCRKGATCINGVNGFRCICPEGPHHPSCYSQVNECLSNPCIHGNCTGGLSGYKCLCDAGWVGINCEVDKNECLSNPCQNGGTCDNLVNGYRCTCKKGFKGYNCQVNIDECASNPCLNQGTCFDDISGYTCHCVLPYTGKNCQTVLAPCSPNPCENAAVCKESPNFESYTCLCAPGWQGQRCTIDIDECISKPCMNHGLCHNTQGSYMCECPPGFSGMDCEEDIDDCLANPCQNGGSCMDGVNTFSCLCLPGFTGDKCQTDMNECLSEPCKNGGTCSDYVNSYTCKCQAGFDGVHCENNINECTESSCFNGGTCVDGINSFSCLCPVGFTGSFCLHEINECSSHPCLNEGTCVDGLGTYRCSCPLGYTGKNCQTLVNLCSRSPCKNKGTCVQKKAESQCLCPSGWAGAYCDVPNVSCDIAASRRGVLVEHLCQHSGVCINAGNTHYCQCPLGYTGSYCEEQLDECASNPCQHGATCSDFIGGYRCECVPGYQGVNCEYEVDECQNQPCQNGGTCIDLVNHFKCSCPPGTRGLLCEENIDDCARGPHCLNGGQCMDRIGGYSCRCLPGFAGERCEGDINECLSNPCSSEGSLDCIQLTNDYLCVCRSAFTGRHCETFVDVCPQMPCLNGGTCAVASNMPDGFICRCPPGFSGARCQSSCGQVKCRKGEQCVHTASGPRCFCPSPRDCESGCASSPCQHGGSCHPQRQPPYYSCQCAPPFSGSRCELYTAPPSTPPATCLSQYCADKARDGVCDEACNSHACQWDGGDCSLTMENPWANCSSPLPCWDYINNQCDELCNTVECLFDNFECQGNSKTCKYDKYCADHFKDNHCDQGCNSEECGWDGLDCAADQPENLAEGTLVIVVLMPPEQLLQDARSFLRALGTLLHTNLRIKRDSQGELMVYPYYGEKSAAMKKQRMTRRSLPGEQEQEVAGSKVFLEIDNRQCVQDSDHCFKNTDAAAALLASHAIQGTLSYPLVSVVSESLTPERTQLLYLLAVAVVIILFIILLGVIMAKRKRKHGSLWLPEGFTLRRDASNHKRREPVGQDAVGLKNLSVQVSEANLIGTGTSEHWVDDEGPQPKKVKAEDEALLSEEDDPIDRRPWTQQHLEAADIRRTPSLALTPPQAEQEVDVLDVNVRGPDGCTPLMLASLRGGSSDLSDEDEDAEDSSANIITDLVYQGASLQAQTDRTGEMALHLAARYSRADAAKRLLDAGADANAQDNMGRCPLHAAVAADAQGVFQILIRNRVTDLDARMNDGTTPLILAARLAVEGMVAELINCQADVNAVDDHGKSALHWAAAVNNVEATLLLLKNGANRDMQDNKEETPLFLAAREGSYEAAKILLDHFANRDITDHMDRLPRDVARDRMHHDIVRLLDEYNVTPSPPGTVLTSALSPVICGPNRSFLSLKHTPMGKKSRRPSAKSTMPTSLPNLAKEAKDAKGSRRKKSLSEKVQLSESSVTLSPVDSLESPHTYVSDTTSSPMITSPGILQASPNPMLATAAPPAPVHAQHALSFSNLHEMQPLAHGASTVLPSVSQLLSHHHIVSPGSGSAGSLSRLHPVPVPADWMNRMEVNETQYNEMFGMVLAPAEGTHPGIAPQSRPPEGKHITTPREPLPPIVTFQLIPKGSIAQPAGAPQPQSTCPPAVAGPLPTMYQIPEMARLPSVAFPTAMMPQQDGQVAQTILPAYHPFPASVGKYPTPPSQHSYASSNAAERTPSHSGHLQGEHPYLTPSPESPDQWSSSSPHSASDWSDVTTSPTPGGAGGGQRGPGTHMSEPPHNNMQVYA
Sequence of Torsin-1A-interacting protein 2 (Homo sapiens) (Q8NFQ8 whole entry, looked up): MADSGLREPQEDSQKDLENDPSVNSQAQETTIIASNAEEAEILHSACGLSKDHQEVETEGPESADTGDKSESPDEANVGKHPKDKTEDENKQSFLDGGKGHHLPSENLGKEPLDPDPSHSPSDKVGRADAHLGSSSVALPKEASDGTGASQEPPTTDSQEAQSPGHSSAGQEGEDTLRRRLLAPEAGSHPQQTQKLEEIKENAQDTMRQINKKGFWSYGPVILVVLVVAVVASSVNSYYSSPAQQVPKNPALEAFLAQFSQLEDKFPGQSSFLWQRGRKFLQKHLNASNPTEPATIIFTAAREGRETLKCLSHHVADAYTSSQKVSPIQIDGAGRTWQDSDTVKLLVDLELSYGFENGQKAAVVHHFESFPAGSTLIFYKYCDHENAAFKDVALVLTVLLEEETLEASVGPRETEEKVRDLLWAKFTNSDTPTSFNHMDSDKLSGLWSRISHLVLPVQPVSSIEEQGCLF

Structure (SMILES)	composite z-score [1]	composite z-score [2]	composite z-score [3]	composite z-score [4]	composite z-score [5]	composite z-score [6]	composite z-score [7]	z-score [8]	composite z-score [9]	composite z-score [10]	composite z-score [11]	z-score [12]	z-score [13]	z-score [14]	composite z-score [15]	z-score [16]	composite z-score [17]	composite z-score [18]	composite z-score [19]	composite z-score [20]
CC(C)[C@H]1NC(=O)[C@@]23C(=O)N[C@@H](Cc4ccccc4)C2[C@H](C)[C@@]2(C)O[C@H]2C3/C=C/C/C=C\CNC(=O)[C@H](C)NC1=O (stereo not given in full)	0.11	-0.663	-0.164	0.51	-1.59	-0.967	0.754	0.194 (inactive)	-0.367	-0.399	-1.24	0.782 (inactive)	0.469 (inactive)	0.41 (inactive)	-0.62	-0.823 (inactive)	-0.287	-0.632	-0.517	-0.255
C=C(CCCC)/C(=C/C[C@H](OC(=O)c1ccncc1)c1cccc(OCCO)c1)c1cc(C(=O)OC)ccc1OC	-0.195	0.422	0.0346	1.05	-0.0883	0.0742	0.952	5.01 (inactive)	0.104	0.0854	1.4	0.15 (inactive)	-0.323 (inactive)	2.82 (inactive)	1.23	1.94 (inactive)	-0.174	1.08	0.966	-0.112
COCCOC(=O)N1C(=O)[C@@]2(c3cc(C#CC4=CCCCC4)ccc31)[C@H](C(=O)NC[C@H](O)c1ccccc1)[C@H]1C(=O)O[C@H](c3ccccc3)[C@H](c3ccccc3)N1[C@@H]2c1ccc(OCCO)cc1	-0.409	0.782	-0.0566	0.478	1.26	1.12	1.26	0.916 (inactive)	0.575	-0.0645	1.54	2.15 (inactive)	1.44 (inactive)	4.41 (inactive)	2.41	-0.662 (inactive)	-0.003	1.85	1.13	-0.144
CO[C@H]1COC(=O)CC=C[C@@H](C)COC(=O)[C@@H](C)NC(=O)CC=C[C@@H]1C	-1.1	2.24	-0.138	-0.248	-0.604	-0.907	-0.228	-1.88 (inactive)	0.219	0.0274	1.53	-3.75 (inactive)	-2.87 (inactive)	-2.71 (inactive)	-0.55	-0.288 (inactive)	-0.179	1.83	0.473	-0.0243
Cc1ccc(S[C@]2(C(=O)NC(C)C)CC(=O)N(C3Cc4ccccc4C3)[C@@H]2c2ccc(CO)cc2)cc1	-0.796	0.172	-0.148	0.301	-0.586	1.42	0.62	-2.74 (inactive)	-0.554	-0.292	1.53	0.106 (inactive)	-1.65 (inactive)	-0.517 (inactive)	2.95	-2.16 (inactive)	-0.222	-0.0057	0.506	-0.308
COCC(=C=CC[C@H](O)c1ccc(OCCO)cc1)C[C@H](O)c1ccccn1	-0.103	0.628	-0.156	-0.106	-0.499	0.508	1.27	1.61 (inactive)	-0.192	-0.134	0.546	0.725 (inactive)	-1.05 (inactive)	-0.352 (inactive)	1.38	1.06 (inactive)	-0.0216	0.0559	-0.457	-0.235
Cc1ccc(S[C@]2(C(=O)O)CC(=O)N(Cc3cc(C(F)(F)F)cc(C(F)(F)F)c3)[C@@H]2c2ccc(CO)cc2I)cc1	0.793	0.0039	-0.103	0.002	-1.18	1.28	0.603	0.419 (inactive)	-0.292	0.0373	1.33	-0.455 (inactive)	-2.26 (inactive)	2.31 (inactive)	1.59	0.663 (inactive)	0.107	-1.49	-0.913	-0.264
COc1ccc(C(=O)Nc2ccc(CN3C(=O)[C@]4(O[C@H](CCn5cc(CCO)nn5)[C@@H]([Si](C)(C)c5ccc(OC)cc5)[C@@H]4C)c4ccccc43)cc2)cc1	0.263	0.259	0.0331	1.05	1.46	0.485	1.09	-3.72 (inactive)	-0.177	-0.0645	1.56	1.42 (inactive)	-7.78 (inactive)	1.13 (inactive)	0.961	1.07 (inactive)	0.201	1.65	1.08	0.14
O=C1c2ccccc2[C@](Cc2ccccc2I)(C(=O)NCc2ccccc2)[C@H](c2ccc(CO)cc2)N1Cc1ccccc1C(F)(F)F	0.988	0.077	-0.131	-0.787	-1.28	0.385	-0.56	-1.98 (inactive)	-0.318	-0.134	1.27	0.417 (inactive)	-1.05 (inactive)	0.304 (inactive)	2.44	1.03 (inactive)	-0.0345	-1.05	-0.785	-0.179
N#Cc1ccc(NN2C(C(O)c3ccc(I)cc3)C=CC3C(=O)N(c4ccccc4)C(=O)C32)cc1 (stereo not given)	0.0909	-0.0384	0.105	0.587	1.32	1.76	1.28	-2.73 (inactive)	0.857	0.0854	1.16	0.647 (inactive)	2.19 (inactive)	3.88 (inactive)	3.47	-1.38 (inactive)	0.247	-0.0788	1.07	0.0601
CC[C@H]1C2=C3C(CC[C@H]4C(OC)OC[C@](C)([C@@H]34)N(C(=O)OC(C)(C)C)C2)C(CO)C1CO (stereo not given in full)	1.21	0.896	0.181	0.366	1.65	1.32	1.13	-0.342 (inactive)	1.87	0.0053	1.4	-1.22 (inactive)	1.21 (inactive)	-0.565 (inactive)	3.35	-0.468 (inactive)	0.762	0.0676	1.11	0.477
